Exocytosis inh: blocks lytic granule exocytosis; 360,000 compounds, 0.66% hits; TALL-104 LAMP-1 surface exposure, flow cytometry; cells stimulated with thapsigargin and PMA; inhibition, % at 10 µM;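 active means inhibition above about 55%, limit read from the data; inconclusive means no clear call, values can overlap the other calls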
TLR4 MyD88 comp: inhibitors of human TLR4-MyD88 binding | O00206+Q99836 | HeLa CL3-4 TLR4/MyD88 BLA complementation, FRET ratio | inhibition, % at 8.4 µM | 200,000 compounds, 0.18% hits; in the data active means inhibition above about 25%;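 further: 0% = vehicle and 100% = reference inhibitor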
ABHD5-PLIN5 inh: ABHD5-PLIN5 protein interaction inhibition; Q00G26+Q8WTS1; Split G. princeps luciferase complementation, luminescence, 4 h; inhibition, % at 4 µM; 360,000 compounds, 0.78% hits;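 active means inhibition above the mean inhibition across every tested compound plus 3 SD, cut at about 22% in these data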;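 further: 0% = DMSO only wells and the 100% control is not disclosed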
PRMT1 FP inh: inhibitors of human PRMT1; recombinant PRMT1, activity-based probe fluorescence polarization; inhibition, % at 2.79 µM; 370,000 compounds, 1.3% hits;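 active means inhibition above about 21% made by adding two undisclosed values, limit read from the data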
NOD2 RIPK2 PPI: blocks binding of human NOD2 to RIPK2 | O43353 | CHO BLA complementation NOD2-RIPK2, CCF4 ratio | inhibition, % at 4.98 µM | 360,000 compounds, 0.38% hits; in the data active means inhibition above about 21%;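 further: 0% = vehicle only and 100% = reference blocker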
Target sequence (O43353 whole entry, looked up): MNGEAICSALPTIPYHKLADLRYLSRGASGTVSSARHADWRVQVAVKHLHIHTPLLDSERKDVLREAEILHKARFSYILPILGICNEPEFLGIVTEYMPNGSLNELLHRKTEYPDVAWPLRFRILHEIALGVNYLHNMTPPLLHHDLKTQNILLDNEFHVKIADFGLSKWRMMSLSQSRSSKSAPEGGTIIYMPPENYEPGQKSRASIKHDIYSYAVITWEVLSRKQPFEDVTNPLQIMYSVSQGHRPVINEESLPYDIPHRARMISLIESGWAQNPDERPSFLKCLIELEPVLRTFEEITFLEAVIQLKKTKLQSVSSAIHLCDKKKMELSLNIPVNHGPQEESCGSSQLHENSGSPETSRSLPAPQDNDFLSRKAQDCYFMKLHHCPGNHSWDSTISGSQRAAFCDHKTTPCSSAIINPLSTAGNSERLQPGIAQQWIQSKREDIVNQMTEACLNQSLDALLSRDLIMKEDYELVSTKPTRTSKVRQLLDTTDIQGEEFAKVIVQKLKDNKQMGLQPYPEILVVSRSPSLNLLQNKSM
TLR9-MyD88 inh: TLR9-MyD88 interaction inhibition. inhibition, % at 4.98 µM. 340,000 compounds, 0.21% hits. CHO BLA complementation TLR9-MyD88, CCF4 FRET ratio. Q9NR96+Q99836. AID 504734;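 active means inhibition above the mean over all tested compounds plus 3 SD, cut at about 21% in these data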;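 further: 0% = DMSO only wells and 100% = clavulanate BLA inhibitor control wells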
TLR9-MyD88 cf: confirmation of human TLR9-MyD88 binding inhibitors; shares compounds with TLR9-MyD88 inh; CHO TLR9/MyD88 BLA complementation, CCF4 FRET ratio; AID 540250; inhibition, % at 4.98 µM; 680 compounds, 51% hits;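 active means mean inhibition across three repeats above about 21% taken from the earlier screen, limit read from the data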;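 further: blue over green emission ratio reports constitutive TLR9 MyD88 association via BLA complementation; 0% = DMSO vehicle wells and 100% = clavulanate BLA inhibitor wells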
BLA counter-1: beta-lactamase reporter inhibition, counter-screen artifact. inhibition, % at 4.98 µM. 680 compounds, 7% hits. AID 540251. shares compounds with TLR9-MyD88 inh. CHO-BLA cells, CCF4 FRET ratio, BLA reporter;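 active means mean inhibition above a 50% cutoff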;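 further: counterscreen of TLR9-MyD88 hits on CMV-driven BLA in CHO-K1 cells; 0% = DMSO alone and 100% = clavulanate blocking BLA; higher means less blue over green ratio so more BLA blockade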
TLR9 CHO cytotox: CHO cell toxicity counter-screen for TLR9-MyD88 inhibitors; AID 588336; inhibition, % at 4.98 µM; shares compounds with TLR9-MyD88 inh; TLR9-MyD88 CHO cells cytotoxicity, luminescence; 680 compounds, 39% hits; in the data active means inhibition above about 11%
ABHD5 PLIN5 conf: confirmation of human ABHD5-PLIN5 interaction inhibitors; shares compounds with ABHD5-PLIN5 inh; biochemical ABHD5-PLIN5 interaction, luminescence; inhibition, % at 4 µM; 2,200 compounds, 67% hits; AID 651612; in the data active means inhibition above about 23%;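 further: 0% = DMSO vehicle wells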
HNF4 counter: HNF4 split-luciferase signal hit, counter-screen. shares compounds with ABHD5-PLIN5 inh. HNF4 dimerization, luminescence, biochemical. inhibition, % at 4 µM. 2,200 compounds, 77% hits;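 active means mean inhibition across replicate wells exceeding the computed hit threshold, cut at about 13% in these data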;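 further: light from luciferase halves that rejoin when HNF4 fusion proteins dimerize; 0% = DMSO only wells and the 100% control is not given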
NOD2 RIPK2 conf: confirmation of human NOD2-RIPK2 interaction inhibitors | shares compounds with NOD2 RIPK2 PPI | CHO cells, NOD2-RIPK2 BLA complementation, CCF4 FRET | inhibition, % at 4.98 µM | 1,200 compounds, 70% hits;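 active means mean inhibition across replicates above a set limit taken from the earlier primary screen, cut at about 21% in these data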;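 further: 0% = DMSO-only wells and the high end = clavulanate BLA-blocked wells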
BLA counter-2: hits BLA reporter in NOD2-RIPK2 inhibitor counterscreen; shares compounds with NOD2 RIPK2 PPI; CHO BLA reporter, CCF4 FRET ratio; inhibition, % at 4.98 µM; 1,200 compounds, 57% hits;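 active means mean inhibition above the low-control mean inhibition plus three low-control SD, cut at about 11% in these data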;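 further: 0% = DMSO only wells and 100% = clavulanate high control wells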
Granule exo CP1: lytic granule exocytosis inhibition | inhibition, % at 10 µM | AID 651954 | TALL-104 cells, LAMP-1 externalization, flow cytometry; stimulated with PMA plus thapsigargin | shares compounds with Exocytosis inh | 1,500 compounds, 11% hits; in the data active means inhibition above about 60%;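 further: 0% = stimulated vehicle wells and 100% = unstimulated wells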
PRMT1 inh conf: confirmation of human PRMT1 inhibitors; shares compounds with PRMT1 FP inh; 3,300 compounds, 42% hits; recombinant His-PRMT1, activity-based probe fluorescence polarization; inhibition, % at 2.79 µM; AID 687036;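 active means mean inhibition across replicates above the hit cutoff derived for the earlier primary screen, cut at about 22% in these data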
Numbers without * were called inactive; ? = inconclusive; nt = not tested or not shown. Most compounds without a hit are left out; they make up all but 2.6% or so of the library.

SMILES | Exocytosis inh | TLR4 MyD88 comp | ABHD5-PLIN5 inh | PRMT1 FP inh | NOD2 RIPK2 PPI | TLR9-MyD88 inh | TLR9-MyD88 cf | BLA counter-1 | TLR9 CHO cytotox | ABHD5 PLIN5 conf | HNF4 counter | NOD2 RIPK2 conf | BLA counter-2 | PRMT1 inh conf | others
CCOC(=O)C1CCCN(Cc2cccc(Oc3ccccc3)c2)C1 (configuration not stated) | 2 | nt | -1 | 1 | 1 | -3 | nt | nt | nt | nt | nt | nt | nt | nt
COC(=O)[C@]12C[C@H](CC(=O)NCc3ccc(OC)c(OC)c3)C(=O)N(CCc3ccc(OC)c(OC)c3)C1=C[C@H](COCc1ccccc1)O[C@@H]2C | nt | nt | nt | 1 | nt | nt | nt | nt | nt | nt | nt | nt | nt | nt
O=C1C=CC(=O)N1c1ccc2c(c1)C(NC(=O)C(F)(F)F)c1ccccc1-2 (configuration not stated) | -12 | nt | 34* | 91* | 5 | 30* | 36* | 11 | 98* | 56* | 99* | nt | nt | 87*
COc1ccc(C(=O)/C=C/C(=O)N(CC(=O)NC2CCCCC2)CC2CCCO2)c(O)c1 (configuration not stated) | 34 | 23 | 66* | 34* | 87* | 26* | 34* | 20 | 97* | nt | nt | 93* | 22* | 41*
N#Cc1ccc2c(=O)n(-c3ccccc3)sc2c1 | 48 | nt | -16 | 78* | 0 | 39* | 18 | -3 | 96* | nt | nt | nt | nt | 95*
O=C1CC(Sc2nnnn2-c2ccccc2)C(=O)N1c1cccc(Cl)c1 (configuration not stated) | 99* | 5 | 37* | 74* | 57* | 22* | 11 | 3 | 98* | 62* | 104* | 58* | 12* | 79* | Granule exo CP1=101*
CNc1ccc(/C=C2\COc3ccccc3C2=O)cc1[N+](=O)[O-] | 1 | 3 | 3 | -1 | -9 | 6 | nt | nt | nt | nt | nt | nt | nt | nt
COCCn1c2nc(=O)n(-c3ccccc3)c(=O)c-2nc2ccccc21 | 55 | nt | -10 | 115* | 36* | 23* | 10 | 14 | 2 | nt | nt | 32* | 32* | 113*
CC(C)N(CCC(=O)c1ccc2ccccc2c1)Cc1ccccc1 | 32 | nt | 20 | 54* | 6 | 21* | -3 | -1 | 49* | nt | nt | nt | nt | 71*
Cc1cccc2cc3c(N)c(C(=O)N4CCc5ccccc54)sc3nc12 | 2 | 3 | -6 | 31* | 2 | 22* | 18 | 19 | 18* | nt | nt | nt | nt | 4
CC(N)=Nc1ccc([N+](=O)[O-])cc1 | 1 | -27 | -3 | 2 | 1 | 0 | nt | nt | nt | nt | nt | nt | nt | nt
Cc1ccc(NC(=O)c2cc(N3C(=O)C=CC3=O)ccc2N2CCOCC2)cc1Cl | 42 | 1 | 22 | 90* | -1 | 32* | 55* | 18 | 97* | nt | nt | nt | nt | 103*
O=C(N[C@H](Cc1ccccc1)C(=O)NCC1CCCCC1)[C@H]1O[C@@H](n2ccc(=O)[nH]c2=O)[C@H](O)[C@@H]1O | nt | nt | nt | 6 | nt | nt | nt | nt | nt | nt | nt | nt | nt | nt
COC(=O)C[C@H]1c2ccccc2S(=O)(=O)N1c1cccc(OC)c1 | -3 | nt | 9 | 0 | -8 | 3 | nt | nt | nt | nt | nt | nt | nt | nt
CCC(=O)OCCNc1cc(Sc2nccn2C)c2nonc2c1[N+](=O)[O-] | 7 | 24 | 7 | 43* | 15 | 24* | 69* | 28 | 101* | nt | nt | nt | nt | 65*
COc1cccc(/C=C2\Sc3ccc(C(=O)NCc4cccnc4)cc3N(C)C2=O)c1 | 8 | 1 | -2 | 18 | 3 | -7 | nt | nt | nt | nt | nt | nt | nt | nt
NC(=O)c1cccc(S(=O)(=O)N2CCCCC2)c1 | -1 | -2 | 15 | -3 | -2 | 2 | nt | nt | nt | nt | nt | nt | nt | nt
CC(=O)Nc1sc2c(c1-c1nc3ccccc3s1)CCOC2 | nt | nt | nt | 12 | nt | nt | nt | nt | nt | nt | nt | nt | nt | nt
COc1ccc(NC(=O)CSCc2cc(=O)n3c(C)csc3n2)cc1 | -4 | nt | 10 | 4 | 8 | -8 | nt | nt | nt | nt | nt | nt | nt | nt
C=CCSc1nc2ccccc2n1C(=O)/C=C/c1ccc(OC)c(OC)c1 | -3 | -1 | 9 | -1 | 2 | 0 | nt | nt | nt | nt | nt | nt | nt | nt
CCOC(=O)C1=CCN(S(=O)(=O)c2ccccc2F)C1c1ccc(Br)cc1 (configuration not stated) | nt | nt | nt | -2 | nt | nt | nt | nt | nt | nt | nt | nt | nt | nt
c1csc(-c2nnc(SCc3cccc4ccccc34)o2)c1 | nt | nt | nt | 0 | nt | nt | nt | nt | nt | nt | nt | nt | nt | nt
Cc1ccc(N=C(N)N=C(N)N)cc1 | -4 | nt | -4 | -4 | -10 | -2 | nt | nt | nt | nt | nt | nt | nt | nt
COC(=O)C(NNc1ccc(F)cc1)(NC(=O)c1ccccc1)C(F)(F)F (configuration not stated) | 3 | 10 | 4 | 1 | 2 | -2 | nt | nt | nt | nt | nt | nt | nt | nt
CN(C)CCCN(C(=O)CCOc1ccccc1)c1nc2c(F)cccc2s1 | 3 | 19 | 28* | 31* | 48* | 22* | 3 | 3 | 68* | 13 | 92* | 27* | 0 | 4
O=C(Cn1sc2ccccc2c1=O)Nc1ccc(Br)cc1 | 26 | nt | 65* | 93* | 28* | 31* | 17 | 0 | 81* | 81* | 118* | 34* | 6 | 81*
